In ChEMBL document CHEMBL1961873, “Compounds: GSK PKIS; Assays: Nanosyn kinase panel” (2012):

Experiments:
[1] = target: Protein kinase C gamma type (Homo sapiens) (UniProt P05129); conditions: at 1 µM;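 note: each value is an averaged percent inhibition of the enzyme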
[2] = target: T1, Protein kinase C iota type (Homo sapiens) (UniProt P41743); conditions: at 0.1 µM
T1 sequence (whole entry): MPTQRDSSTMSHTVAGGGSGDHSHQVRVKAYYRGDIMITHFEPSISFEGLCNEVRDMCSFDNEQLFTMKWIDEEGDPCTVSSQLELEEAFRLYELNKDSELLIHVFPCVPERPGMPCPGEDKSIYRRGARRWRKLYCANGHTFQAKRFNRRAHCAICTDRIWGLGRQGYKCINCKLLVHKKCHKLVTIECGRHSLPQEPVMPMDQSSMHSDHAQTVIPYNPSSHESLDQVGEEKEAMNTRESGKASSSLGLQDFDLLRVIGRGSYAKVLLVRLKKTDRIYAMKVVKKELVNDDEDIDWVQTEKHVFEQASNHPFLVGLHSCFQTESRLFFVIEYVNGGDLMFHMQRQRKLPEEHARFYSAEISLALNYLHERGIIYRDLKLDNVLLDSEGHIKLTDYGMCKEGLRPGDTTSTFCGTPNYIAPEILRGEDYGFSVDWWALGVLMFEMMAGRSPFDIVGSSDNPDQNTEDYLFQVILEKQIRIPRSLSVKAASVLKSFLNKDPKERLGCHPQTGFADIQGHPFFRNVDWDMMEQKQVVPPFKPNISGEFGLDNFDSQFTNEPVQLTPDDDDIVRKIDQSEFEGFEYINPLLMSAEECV

[3] = target: T1, Protein kinase C iota type (Homo sapiens); conditions: at 1 µM
[4] = target: Protein kinase C theta type (Homo sapiens) (UniProt Q04759); conditions: at 0.1 µM
Chain of Protein kinase C theta type (Homo sapiens) (Q04759 whole entry, looked up): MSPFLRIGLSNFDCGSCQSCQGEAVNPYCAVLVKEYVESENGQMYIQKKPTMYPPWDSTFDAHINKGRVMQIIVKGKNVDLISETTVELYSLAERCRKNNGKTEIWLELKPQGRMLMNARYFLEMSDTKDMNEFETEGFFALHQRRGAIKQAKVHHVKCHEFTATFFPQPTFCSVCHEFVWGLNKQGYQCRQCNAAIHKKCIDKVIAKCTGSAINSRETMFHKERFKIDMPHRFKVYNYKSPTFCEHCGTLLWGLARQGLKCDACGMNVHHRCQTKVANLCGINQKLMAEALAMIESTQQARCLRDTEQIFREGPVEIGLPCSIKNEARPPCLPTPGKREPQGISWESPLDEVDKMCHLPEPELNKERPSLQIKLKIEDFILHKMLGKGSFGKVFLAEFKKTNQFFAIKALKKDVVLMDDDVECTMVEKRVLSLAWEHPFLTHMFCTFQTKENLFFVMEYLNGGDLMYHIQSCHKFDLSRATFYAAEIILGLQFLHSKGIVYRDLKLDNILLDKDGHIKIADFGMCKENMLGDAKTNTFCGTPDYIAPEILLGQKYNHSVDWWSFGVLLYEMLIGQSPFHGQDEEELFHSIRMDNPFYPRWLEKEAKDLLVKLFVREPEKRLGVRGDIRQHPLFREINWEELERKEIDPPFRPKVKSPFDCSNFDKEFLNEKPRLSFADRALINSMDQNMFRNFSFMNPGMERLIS

[5] = target: Protein kinase C theta type (Homo sapiens) (UniProt Q04759); conditions: at 1 µM
[6] = target: Protein kinase C beta type (Homo sapiens) (UniProt P05771); conditions: at 0.1 µM
Chain of Protein kinase C beta type (Homo sapiens) (P05771 2-671 limits assumed): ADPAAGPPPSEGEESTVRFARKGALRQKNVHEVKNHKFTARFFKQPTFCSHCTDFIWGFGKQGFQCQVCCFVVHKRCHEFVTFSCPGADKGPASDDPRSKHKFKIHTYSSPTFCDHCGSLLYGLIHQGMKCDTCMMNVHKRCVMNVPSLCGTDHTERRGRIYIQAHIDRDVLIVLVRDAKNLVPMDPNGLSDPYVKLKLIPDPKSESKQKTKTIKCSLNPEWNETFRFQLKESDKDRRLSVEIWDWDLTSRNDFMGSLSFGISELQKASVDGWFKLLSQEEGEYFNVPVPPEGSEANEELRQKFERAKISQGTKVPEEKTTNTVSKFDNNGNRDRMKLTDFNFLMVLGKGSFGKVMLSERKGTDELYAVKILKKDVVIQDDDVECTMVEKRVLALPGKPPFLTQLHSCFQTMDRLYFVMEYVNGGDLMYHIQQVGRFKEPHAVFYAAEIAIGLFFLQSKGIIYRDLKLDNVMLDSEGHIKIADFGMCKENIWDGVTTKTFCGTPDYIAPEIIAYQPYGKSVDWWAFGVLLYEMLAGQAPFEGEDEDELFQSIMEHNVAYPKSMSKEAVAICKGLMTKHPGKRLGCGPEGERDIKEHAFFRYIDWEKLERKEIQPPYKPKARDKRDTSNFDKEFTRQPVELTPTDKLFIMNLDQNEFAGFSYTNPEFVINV

[7] = target: Protein kinase C beta type (Homo sapiens) (UniProt P05771); conditions: at 1 µM
[8] = target: T2, Serine/threonine-protein kinase D1 (Homo sapiens) (UniProt Q15139); conditions: at 0.1 µM
T2 sequence (whole entry): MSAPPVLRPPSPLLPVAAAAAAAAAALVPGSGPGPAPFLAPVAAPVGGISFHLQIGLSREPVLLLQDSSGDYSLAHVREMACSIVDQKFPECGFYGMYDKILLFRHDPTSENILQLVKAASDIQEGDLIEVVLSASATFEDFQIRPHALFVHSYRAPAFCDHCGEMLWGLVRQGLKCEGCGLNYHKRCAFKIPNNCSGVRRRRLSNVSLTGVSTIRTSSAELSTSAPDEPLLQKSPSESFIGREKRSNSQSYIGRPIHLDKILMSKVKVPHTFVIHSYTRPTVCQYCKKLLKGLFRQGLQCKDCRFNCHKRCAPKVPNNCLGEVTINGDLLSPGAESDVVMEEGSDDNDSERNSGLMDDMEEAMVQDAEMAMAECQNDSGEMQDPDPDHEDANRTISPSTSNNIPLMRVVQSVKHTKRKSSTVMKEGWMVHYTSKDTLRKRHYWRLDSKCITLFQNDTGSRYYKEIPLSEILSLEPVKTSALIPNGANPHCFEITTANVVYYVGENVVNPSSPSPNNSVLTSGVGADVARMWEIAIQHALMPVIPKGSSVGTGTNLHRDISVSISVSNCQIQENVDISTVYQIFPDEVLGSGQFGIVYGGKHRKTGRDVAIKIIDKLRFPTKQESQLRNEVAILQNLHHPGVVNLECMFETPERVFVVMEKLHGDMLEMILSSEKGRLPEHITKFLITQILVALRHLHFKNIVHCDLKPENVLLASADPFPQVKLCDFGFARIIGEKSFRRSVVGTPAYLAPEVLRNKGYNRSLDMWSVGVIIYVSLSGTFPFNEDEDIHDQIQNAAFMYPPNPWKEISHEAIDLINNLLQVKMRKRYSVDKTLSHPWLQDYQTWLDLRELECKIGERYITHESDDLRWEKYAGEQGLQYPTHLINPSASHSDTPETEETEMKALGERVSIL

[9] = target: T2, Serine/threonine-protein kinase D1 (Homo sapiens); conditions: at 1 µM
[10] = target: T3, Serine/threonine-protein kinase D2 (Homo sapiens) (UniProt Q9BZL6); conditions: at 0.1 µM
T3 sequence (whole entry): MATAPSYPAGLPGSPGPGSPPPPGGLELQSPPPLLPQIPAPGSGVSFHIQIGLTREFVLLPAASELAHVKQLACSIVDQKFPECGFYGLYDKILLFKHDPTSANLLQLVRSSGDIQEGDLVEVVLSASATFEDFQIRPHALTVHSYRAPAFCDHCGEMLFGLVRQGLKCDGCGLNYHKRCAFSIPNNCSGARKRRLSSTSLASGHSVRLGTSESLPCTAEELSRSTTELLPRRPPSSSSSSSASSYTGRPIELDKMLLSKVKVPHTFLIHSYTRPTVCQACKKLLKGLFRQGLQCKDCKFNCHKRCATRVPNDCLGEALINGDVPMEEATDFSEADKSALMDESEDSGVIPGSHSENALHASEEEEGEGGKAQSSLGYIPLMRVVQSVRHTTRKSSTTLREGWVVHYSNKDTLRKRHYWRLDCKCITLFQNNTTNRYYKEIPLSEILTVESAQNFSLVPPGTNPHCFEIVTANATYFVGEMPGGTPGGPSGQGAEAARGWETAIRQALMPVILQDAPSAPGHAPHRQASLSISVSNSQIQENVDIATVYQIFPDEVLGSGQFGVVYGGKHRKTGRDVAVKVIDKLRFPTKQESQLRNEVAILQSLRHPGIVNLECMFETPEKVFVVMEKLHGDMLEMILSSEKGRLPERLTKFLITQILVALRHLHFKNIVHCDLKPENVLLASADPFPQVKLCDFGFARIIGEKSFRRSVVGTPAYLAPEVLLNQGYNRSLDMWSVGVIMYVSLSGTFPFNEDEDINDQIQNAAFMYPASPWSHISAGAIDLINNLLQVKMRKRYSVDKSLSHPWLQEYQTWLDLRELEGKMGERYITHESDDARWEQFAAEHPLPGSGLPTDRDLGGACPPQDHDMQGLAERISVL

[11] = target: T3, Serine/threonine-protein kinase D2 (Homo sapiens); conditions: at 1 µM
[12] = target: T4, Serine/threonine-protein kinase D3 (Homo sapiens) (UniProt O94806); conditions: at 0.1 µM
T4 sequence (whole entry): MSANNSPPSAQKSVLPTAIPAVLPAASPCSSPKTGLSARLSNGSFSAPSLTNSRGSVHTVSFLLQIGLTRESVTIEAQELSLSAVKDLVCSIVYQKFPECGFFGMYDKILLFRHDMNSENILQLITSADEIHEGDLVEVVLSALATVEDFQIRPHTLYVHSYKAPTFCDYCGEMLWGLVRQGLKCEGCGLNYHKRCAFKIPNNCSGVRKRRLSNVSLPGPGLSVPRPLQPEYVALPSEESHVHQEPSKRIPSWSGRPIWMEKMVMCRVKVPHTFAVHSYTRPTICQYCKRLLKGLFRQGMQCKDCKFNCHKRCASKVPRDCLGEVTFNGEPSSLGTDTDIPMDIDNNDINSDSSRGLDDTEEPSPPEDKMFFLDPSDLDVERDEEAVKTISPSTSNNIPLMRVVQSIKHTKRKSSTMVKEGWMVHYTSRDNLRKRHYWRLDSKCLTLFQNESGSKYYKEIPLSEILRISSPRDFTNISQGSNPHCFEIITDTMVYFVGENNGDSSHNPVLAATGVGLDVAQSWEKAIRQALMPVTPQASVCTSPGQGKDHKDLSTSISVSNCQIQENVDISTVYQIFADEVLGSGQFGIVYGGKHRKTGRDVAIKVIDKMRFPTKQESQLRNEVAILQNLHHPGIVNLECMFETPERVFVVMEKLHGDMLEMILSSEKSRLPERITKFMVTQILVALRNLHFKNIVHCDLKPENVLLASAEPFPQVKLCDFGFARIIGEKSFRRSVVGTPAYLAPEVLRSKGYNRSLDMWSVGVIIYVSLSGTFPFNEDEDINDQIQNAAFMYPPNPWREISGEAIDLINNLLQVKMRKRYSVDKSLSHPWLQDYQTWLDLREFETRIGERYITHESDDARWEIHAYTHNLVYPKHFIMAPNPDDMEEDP

[13] = target: T4, Serine/threonine-protein kinase D3 (Homo sapiens); conditions: at 1 µM
[14] = target: T5, cGMP-dependent protein kinase 1 (Homo sapiens) (UniProt Q13976); conditions: at 0.1 µM
T5 sequence (whole entry): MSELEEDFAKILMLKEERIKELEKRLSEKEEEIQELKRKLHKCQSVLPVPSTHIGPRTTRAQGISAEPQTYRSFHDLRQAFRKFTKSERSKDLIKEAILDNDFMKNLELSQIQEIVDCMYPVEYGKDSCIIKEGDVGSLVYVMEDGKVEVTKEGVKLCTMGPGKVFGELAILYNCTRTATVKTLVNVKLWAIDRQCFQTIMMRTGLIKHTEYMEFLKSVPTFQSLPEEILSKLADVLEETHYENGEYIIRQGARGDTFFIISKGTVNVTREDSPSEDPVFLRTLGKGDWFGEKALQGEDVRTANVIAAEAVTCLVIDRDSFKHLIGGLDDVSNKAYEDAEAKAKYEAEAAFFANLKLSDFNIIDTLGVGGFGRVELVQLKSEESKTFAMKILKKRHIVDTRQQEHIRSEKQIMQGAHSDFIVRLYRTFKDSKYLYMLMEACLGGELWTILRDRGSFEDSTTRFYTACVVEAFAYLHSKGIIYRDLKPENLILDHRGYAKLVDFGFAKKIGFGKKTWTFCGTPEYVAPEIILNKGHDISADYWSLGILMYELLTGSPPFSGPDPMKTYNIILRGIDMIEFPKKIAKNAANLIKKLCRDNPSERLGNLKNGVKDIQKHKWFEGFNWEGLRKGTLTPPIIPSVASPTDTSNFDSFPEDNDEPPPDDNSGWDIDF

[15] = target: T5, cGMP-dependent protein kinase 1 (Homo sapiens); conditions: at 1 µM
[16] = target: T6, cGMP-dependent protein kinase 2 (Homo sapiens) (UniProt Q13237); conditions: at 0.1 µM
T6 sequence (whole entry): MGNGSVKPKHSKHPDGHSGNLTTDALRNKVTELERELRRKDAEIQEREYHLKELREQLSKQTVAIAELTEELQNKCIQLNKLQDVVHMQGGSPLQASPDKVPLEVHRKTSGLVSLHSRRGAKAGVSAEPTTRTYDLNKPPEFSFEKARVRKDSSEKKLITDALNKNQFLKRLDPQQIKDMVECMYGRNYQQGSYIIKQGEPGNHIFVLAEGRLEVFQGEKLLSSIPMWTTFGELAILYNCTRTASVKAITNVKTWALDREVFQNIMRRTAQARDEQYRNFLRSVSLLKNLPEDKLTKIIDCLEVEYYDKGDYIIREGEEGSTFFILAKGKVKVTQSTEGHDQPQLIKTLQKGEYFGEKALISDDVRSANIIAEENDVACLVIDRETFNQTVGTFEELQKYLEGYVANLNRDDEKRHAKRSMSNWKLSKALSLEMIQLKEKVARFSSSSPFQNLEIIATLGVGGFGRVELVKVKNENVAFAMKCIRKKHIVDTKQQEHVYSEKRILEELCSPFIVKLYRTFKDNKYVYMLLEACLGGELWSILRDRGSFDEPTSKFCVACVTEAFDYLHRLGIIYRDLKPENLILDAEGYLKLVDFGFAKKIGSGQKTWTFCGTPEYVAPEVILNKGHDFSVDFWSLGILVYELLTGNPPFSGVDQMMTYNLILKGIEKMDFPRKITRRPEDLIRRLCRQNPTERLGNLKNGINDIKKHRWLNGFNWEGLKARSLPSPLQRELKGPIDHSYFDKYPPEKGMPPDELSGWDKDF

[17] = target: T6, cGMP-dependent protein kinase 2 (Homo sapiens); conditions: at 1 µM
[18] = target: T7, cAMP-dependent protein kinase catalytic subunit PRKX (Homo sapiens) (UniProt P51817); conditions: at 0.1 µM
T7 sequence (whole entry): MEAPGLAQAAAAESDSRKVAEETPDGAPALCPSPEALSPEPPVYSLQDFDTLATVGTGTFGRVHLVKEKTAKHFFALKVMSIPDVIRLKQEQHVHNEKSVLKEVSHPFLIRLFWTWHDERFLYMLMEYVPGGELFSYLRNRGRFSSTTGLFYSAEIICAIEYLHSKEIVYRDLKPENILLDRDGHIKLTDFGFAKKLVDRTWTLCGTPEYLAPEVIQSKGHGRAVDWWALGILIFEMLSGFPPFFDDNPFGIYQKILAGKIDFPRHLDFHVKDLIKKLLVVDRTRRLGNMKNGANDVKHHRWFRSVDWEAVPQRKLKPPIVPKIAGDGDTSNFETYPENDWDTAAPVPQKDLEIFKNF

[19] = target: T7, cAMP-dependent protein kinase catalytic subunit PRKX (Homo sapiens); conditions: at 1 µM
[20] = target: Rho-associated protein kinase 1 (Homo sapiens) (UniProt Q13464); conditions: at 0.1 µM;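 note: values are mean percent inhibition of ROCK1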
Chain of Rho-associated protein kinase 1 (Homo sapiens) (Q13464 2-1354 limits assumed): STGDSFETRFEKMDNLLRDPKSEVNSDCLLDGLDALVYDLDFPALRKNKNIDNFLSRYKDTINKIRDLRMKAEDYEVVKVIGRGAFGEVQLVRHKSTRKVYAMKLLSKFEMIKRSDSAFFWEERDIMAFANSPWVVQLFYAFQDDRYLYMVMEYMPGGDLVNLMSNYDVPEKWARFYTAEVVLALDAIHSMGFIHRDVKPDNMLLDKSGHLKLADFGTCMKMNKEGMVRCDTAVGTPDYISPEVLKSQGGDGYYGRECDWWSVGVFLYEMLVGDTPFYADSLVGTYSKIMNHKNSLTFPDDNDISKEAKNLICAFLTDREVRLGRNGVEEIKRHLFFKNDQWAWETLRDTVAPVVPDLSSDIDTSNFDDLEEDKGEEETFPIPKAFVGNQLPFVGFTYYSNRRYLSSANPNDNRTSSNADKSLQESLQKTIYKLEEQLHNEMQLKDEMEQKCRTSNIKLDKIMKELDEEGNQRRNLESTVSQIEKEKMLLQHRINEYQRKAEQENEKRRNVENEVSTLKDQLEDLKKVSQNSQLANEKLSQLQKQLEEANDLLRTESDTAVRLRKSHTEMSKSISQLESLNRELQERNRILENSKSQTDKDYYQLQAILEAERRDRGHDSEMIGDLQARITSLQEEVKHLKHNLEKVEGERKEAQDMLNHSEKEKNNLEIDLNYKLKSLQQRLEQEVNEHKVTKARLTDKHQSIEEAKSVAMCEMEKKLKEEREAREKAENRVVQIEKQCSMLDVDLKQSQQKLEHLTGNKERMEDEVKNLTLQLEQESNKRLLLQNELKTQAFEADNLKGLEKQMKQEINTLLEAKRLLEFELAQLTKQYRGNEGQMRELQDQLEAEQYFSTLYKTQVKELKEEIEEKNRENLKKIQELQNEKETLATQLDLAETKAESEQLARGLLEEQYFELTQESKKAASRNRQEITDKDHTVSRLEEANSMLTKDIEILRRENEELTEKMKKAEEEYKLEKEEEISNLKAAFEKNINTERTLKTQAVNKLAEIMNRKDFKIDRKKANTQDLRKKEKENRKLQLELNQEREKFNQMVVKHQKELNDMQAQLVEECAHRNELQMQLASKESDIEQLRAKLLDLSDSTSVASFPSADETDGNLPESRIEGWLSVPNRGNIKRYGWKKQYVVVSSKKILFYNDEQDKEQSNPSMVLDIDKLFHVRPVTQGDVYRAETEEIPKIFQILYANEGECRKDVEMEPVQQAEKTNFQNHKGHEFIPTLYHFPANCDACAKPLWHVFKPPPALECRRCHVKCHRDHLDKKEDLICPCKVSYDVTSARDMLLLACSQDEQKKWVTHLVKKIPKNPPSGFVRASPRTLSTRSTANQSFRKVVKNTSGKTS

Compound | inhibition [1] | inhibition [2] | inhibition [3] | inhibition [4] | inhibition [5] | inhibition [6] | inhibition [7] | inhibition [8] | inhibition [9] | inhibition [10] | inhibition [11] | inhibition [12] | inhibition [13] | inhibition [14] | inhibition [15] | inhibition [16] | inhibition [17] | inhibition [18] | inhibition [19] | inhibition [20]
Cc1ccc(C(=O)NC2CC2)cc1-c1ccc2[nH]ncc2c1 | 0.02% | -1.83% | -1.13% | -1.64% | 0.05% | -0.94% | -0.69% | -4.08% | -2.68% | -2.91% | 0.22% | -3.35% | -2.14% | -1.78% | 1.62% | -1.53% | -0.47% | -1.3% | -0.54% | -0.64%
O=C1Nc2ccccc2/C1=C/Nc1ccc2[nH]c(=O)[nH]c2c1 | 4.72% | 1.72% | 0.7% | 2.03% | 4.75% | 1.79% | 2.19% | 4.45% | 16.5% | 5.28% | 14% | 5.54% | 11.7% | 1.49% | 6.34% | 3.41% | 13.8% | 2.23% | 8.47% | 0.24%
Cc1ccc2c(-c3ccnc(Nc4cccc(C(F)(F)F)c4)n3)c(-c3ccccc3)nn2n1 | 5.36% | 1.34% | 1.37% | 2.13% | 3.7% | 1.37% | 5% | 7.68% | 39.8% | 12.8% | 56.8% | 11.6% | 51.5% | 3.11% | 5.07% | 3.26% | 4.35% | 2.65% | 2.54% | 3.08%
